Data reported in PubChem BioAssay (NCATS).
A number with no mark means an inactive call. Inconclusive results are not listed. Calls of active or inactive are those of the source. Unless noted, the call rests on the fitted dose curve; in most records, active means well fitted curve in either direction with a large enough effect (not every such curve was filed as active); inconclusive means small, poorly fitted or top-dose-only effect, or another doubt; inactive means flat fitted curve, though single readings scatter.

Experiments:
[1] = target: Lysosomal acid glucosylceramidase (Homo sapiens) (UniProt P04062); assay: Glucocerebrosidase-p2 (AID 348; in the data active means potency below about 10 µM; further: potency means the concentration at half of the fitted maximal effect); details: purified GBA, blue fluorogenic substrate, 40 min
Outline: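 Normal human glucocerebrosidase (0.2 nM) with blue fluorogenic substrate (80 uM final) in citrate/phosphate pH 5.9 with 10mM sodium taurocholate, 0.01% tween-20; 40 min RT, NaOH/glycine stop; fluorescence Ex 365/Em 440; AC50 from a titration from 0.6 nM upwards.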

[2] = AP1 Signaling Pathway (AID 357); details: ME-180 AP-1-bla reporter, EGF-induced, beta-lactamase ratio, 5 h; at 7.69 µM (top of the series) unless noted; further: on the % scale 0 is the no-effect control and ±100 the full control effect
Outline: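 ME-180 cells with beta-lactamase reporter under AP-1 response element, stimulated with EC50 EGF; compounds tested in titration series, 5 h at 37 °C. CCF4 substrate added 2.5 h at room temperature; 460/530 nm emission ratio gave %activity and AC50.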

[3] = NFAT Signaling Pathway (AID 444); details: Jurkat NFAT-bla M1, carbachol, beta-lactamase ratio, 5 h; at 7.69 µM (top of the series) unless noted;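 further: carbachol stimulus at about its EC50 of 1 µM final; on the % scale 0 is the no-effect control and ±100 the full control effect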
Outline: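 Jurkat cells carrying an NFAT-driven β-lactamase reporter and co-transfected muscarinic M1 receptor were treated with compound plus carbachol (1 uM final, an EC50 level) for 5 h at 37 °C. CCF4 loading followed for 1 h at RT; 460/530 nm ratio gave %activity.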

[4] = Stat Signaling Pathway (AID 446); details: ME-180 (cervical carcinoma) SIE beta-lactamase reporter, IL-6 stimulated, 5 h; at 7.69 µM (top of the series) unless noted;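 further: ME-180 cervical cancer cells given 40 pM IL-6 alongside compound; SIE-controlled beta-lactamase reporter measured as 460/530 nm FRET emission ratio; on the % scale 0 is the no-effect control and ±100 the full control effect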
Outline: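 FRET read-out (405 nm excitation, 460/530 nm emission) of a beta-lactamase reporter under a STAT-inducible element in ME-180 cervical carcinoma cells. Cells with compound receive 40 pM IL-6 for 5 h. Values are normalised to AC90 stimulation and AC90 JAK-inhibitor controls.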

[5] = target: Glucocorticoid receptor (Homo sapiens) (UniProt P04150); assay: GR-GFP Redistribution (AID 450;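 active means compounds whose dose series gives a full or clear partial fitted curve of increased nuclear translocation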; further: potency means the concentration at half of the fitted maximal effect); details: U2OS GR-GFP nuclear translocation, laser cytometry, 2 h
[6] = target: Glucocorticoid receptor (Homo sapiens) (UniProt P04150); assay: GR-EFC Redistribution (AID 451; calls by dose curve; further: potency means the concentration at half of the fitted maximal effect); details: CHO-K1 GR-EFC translocation, beta-gal luminescence, 2 h
Outline: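 CHO-K1 cells stably expressing nuclear-localized β-gal enzyme acceptor and GR fused C-terminally to the enzyme donor fragment; ligand-driven nuclear translocation restores β-gal by complementation. Compounds titrated up to 46 uM final, 2 h at 37 °C; luminescence read.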

[7] = target: Mitogen-activated protein kinase 10 (Mus musculus) (UniProt Q61831); assay: JNK3 AlphaScreen Assay (AID 530); details: JNK3 lysate, c-Jun phosphorylation; series mostly up to 11.4 µM;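 further: kinase came from lysate of stimulated human HepG2 cells; signal reports phosphorylation of biotinylated GST-cJun 1-79 at Ser73 with 10 µM ATP; on the % scale 0 is the no-effect control and ±100 the full control effect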
Outline: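 Biotinylated GST-cJun(1-79) served as substrate for JNK3 in HepG2 lysates stimulated with IL-1beta and TNF-alpha. ATP was 10 uM final, pH 7.6. Ser73 phosphorylation was quantified by AlphaScreen (680 nm excitation).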

[8] = target: 3',5'-cyclic-AMP phosphodiesterase 4B (Homo sapiens) (UniProt Q07343); assay: qHTS Assay for Inhibitors of PDE-IV (AID 607; active means well fitted activation curve with a large enough effect in the main read-out, with a control signal flat, not every such curve was filed as active; further: % of control where 0% means no effect); details: HEK293 ACTOne CNG channel cells, membrane potential fluorescence; series mostly up to 22.9 µM
Outline: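 Cell-based read-out of cAMP via a modified cyclic nucleotide-gated channel and membrane potential dye (535/590 nm) in HEK293 cells expressing PDE4 endogenously. Compounds tested up to 22.9 uM final; 100 uM RO 20-1724 reference.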

[9] = target: Cytochrome P450 2C9 (Homo sapiens) (UniProt P11712); assay: qHTS Assay for Inhibitors and Substrates of Cytochrome P450 2C9 (AID 883; active means well fitted curve in the direction sought with a large enough effect; an effect the other way counts as inactive or inconclusive; further: potency means the concentration at half of the fitted maximal effect; nearly all actives have a fitted effect of over 60% in size); details: recombinant CYP2C9, luciferin-H luminescence, 60 min; series mostly up to 11.4 µM
Outline: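 Human CYP2C9 (10nM) hydroxylated Luciferin-H (100uM, at its KM) to luciferin in 25mM KPO4. Compound was preincubated 10 min at 37C, then NADPH regeneration started a 60 min reaction at 37C. Luminescence was read after detection reagent, normalized to 57uM sulphaphenazole.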

[10] = target: Cytochrome P450 3A4 (Homo sapiens) (UniProt P08684); assay: qHTS Assay for Activators of Cytochrome P450 3A4 (AID 885; active means well fitted curve in the direction sought with a large enough effect; an effect the other way counts as inactive or inconclusive; further: nearly all actives have a fitted effect of over 65% in size); details: recombinant CYP3A4, Luciferin-PPXE luminescence, 60 min; series mostly up to 11.4 µM
Outline: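 Luminescent readout of luciferin formed from 25 uM Luciferin-PPXE (KM level) by 20 nM CYP3A4 in 200 mM KPO4, with 60 min NADPH-driven reaction at room temperature after 10 min compound exposure. Ketoconazole (57 uM) defined 100% inhibition.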

[11] = target: Cytochrome P450 2D6 (Homo sapiens) (UniProt P10635); assay: qHTS Assay for Inhibitors and Substrates of Cytochrome P450 2D6 (AID 891; active means well fitted curve in the direction sought with a large enough effect; an effect the other way counts as inactive or inconclusive; further: nearly all actives have a fitted effect of over 60% in size; further: potency means the concentration at half of the fitted maximal effect); details: recombinant CYP2D6, luciferin-ME EGE luminescence; series mostly up to 11.4 µM
Outline: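 Luminescent read-out of luciferin formed by 5 nM human CYP2D6 demethylating 30 uM Luciferin-ME EGE (Km level) over 60 min at room temperature after NADPH regeneration addition. Data normalized to full inhibition by 1.43 uM quinidine.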

[12] = target: Cytochrome P450 2C19 (Homo sapiens) (UniProt P33261); assay: qHTS Assay for Inhibitors and Substrates of Cytochrome P450 2C19 (AID 899; active means well fitted curve in the direction sought with a large enough effect; an effect the other way counts as inactive or inconclusive; further: nearly all actives have a fitted effect of over 60% in size; further: potency means the concentration at half of the fitted maximal effect); details: recombinant CYP2C19, luciferin-H EGE luminescence; series mostly up to 11.4 µM
Outline: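 Human CYP2C19 (5nM) with Luciferin-H EGE at 10uM (its KM) in 50mM KPO4 was preincubated with compound for 10 min at 37C. NADPH regeneration started a 60 min 37C reaction. Luciferin was read by luminescence, normalized to 57uM ketoconazole.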

Sequence of 3',5'-cyclic-AMP phosphodiesterase 4B (Homo sapiens) (Q07343 whole entry, looked up): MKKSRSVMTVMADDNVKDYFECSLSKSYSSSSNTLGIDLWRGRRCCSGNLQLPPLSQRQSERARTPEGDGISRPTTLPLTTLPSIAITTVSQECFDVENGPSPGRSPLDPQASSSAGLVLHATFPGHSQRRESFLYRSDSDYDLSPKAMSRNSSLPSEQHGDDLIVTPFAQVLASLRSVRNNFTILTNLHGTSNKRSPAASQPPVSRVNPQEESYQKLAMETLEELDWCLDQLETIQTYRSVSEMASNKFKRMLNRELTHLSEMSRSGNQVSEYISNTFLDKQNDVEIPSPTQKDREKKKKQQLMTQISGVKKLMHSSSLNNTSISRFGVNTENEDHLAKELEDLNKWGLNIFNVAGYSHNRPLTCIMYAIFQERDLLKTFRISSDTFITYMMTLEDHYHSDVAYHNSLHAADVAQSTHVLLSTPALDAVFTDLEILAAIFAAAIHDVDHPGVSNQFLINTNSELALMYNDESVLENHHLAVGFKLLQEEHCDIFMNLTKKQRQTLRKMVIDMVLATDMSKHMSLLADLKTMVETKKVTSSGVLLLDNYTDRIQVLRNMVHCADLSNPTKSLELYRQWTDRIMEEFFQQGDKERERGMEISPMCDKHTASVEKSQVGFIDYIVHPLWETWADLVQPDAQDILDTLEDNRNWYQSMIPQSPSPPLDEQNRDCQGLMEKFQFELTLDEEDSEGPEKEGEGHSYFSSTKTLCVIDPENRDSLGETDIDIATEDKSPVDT
Sequence of Glucocorticoid receptor (Homo sapiens) (P04150 whole entry, looked up, the tested form may be a part): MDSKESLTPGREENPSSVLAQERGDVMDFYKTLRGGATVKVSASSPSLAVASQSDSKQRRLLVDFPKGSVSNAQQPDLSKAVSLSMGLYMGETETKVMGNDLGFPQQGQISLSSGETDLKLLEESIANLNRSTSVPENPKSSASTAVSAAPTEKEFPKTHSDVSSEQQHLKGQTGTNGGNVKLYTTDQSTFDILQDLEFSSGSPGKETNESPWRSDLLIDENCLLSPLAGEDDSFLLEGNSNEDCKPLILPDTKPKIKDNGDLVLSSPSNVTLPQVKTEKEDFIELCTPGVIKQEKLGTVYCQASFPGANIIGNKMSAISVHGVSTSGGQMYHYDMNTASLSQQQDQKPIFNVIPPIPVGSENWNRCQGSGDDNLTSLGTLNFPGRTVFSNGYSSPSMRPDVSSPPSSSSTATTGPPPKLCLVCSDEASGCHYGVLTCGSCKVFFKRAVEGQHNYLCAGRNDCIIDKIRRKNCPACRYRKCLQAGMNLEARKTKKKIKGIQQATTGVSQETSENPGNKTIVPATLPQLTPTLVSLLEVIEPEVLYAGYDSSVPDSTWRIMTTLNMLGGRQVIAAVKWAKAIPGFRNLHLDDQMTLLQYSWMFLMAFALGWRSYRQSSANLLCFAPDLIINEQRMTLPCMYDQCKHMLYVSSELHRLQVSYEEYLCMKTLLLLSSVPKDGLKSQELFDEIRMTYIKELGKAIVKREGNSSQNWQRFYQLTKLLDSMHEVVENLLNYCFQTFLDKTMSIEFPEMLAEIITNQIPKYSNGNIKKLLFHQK
Sequence of Lysosomal acid glucosylceramidase (Homo sapiens) (P04062 whole entry, looked up): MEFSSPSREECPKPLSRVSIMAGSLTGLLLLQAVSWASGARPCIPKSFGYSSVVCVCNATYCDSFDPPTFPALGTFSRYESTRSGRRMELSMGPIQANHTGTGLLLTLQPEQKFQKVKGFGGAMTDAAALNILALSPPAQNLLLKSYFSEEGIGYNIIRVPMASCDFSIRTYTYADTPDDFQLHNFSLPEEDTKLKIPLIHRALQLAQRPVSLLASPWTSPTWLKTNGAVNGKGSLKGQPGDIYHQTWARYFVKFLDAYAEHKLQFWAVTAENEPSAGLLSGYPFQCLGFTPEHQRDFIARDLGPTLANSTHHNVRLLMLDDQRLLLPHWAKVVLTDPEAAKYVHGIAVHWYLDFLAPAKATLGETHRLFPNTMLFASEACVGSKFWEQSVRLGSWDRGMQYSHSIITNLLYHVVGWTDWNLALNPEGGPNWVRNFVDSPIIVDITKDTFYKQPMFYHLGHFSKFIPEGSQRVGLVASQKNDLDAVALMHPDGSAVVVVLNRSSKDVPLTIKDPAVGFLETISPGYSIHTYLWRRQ
Sequence of Cytochrome P450 2D6 (Homo sapiens) (P10635 whole entry, looked up): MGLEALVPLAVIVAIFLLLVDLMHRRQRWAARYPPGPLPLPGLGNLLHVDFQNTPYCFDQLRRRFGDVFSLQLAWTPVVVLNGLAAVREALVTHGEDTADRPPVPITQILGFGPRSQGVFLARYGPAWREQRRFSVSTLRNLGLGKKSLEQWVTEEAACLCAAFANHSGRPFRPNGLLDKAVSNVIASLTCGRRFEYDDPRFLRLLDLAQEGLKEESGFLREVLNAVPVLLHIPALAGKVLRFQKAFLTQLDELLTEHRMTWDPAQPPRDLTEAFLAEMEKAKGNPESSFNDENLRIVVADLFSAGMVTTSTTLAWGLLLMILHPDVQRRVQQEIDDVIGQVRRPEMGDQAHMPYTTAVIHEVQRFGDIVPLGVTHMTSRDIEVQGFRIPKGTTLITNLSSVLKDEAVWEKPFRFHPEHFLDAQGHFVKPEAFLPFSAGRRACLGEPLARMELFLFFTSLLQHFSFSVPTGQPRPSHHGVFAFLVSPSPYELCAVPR
Sequence of Cytochrome P450 2C19 (Homo sapiens) (P33261 whole entry, looked up): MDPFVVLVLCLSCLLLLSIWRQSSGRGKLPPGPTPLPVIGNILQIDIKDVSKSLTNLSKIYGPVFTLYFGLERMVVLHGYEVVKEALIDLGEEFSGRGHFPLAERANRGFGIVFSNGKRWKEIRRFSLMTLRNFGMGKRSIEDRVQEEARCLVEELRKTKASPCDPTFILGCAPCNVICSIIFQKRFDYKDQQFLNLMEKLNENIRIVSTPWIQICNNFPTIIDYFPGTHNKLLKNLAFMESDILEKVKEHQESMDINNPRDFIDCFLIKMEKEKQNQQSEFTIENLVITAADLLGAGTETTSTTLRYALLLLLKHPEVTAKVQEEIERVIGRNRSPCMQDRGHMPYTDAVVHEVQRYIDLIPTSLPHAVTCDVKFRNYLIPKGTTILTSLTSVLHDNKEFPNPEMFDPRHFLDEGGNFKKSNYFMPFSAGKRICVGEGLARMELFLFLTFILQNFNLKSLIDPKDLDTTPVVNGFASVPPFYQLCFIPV
Sequence of Cytochrome P450 2C9 (Homo sapiens) (P11712 whole entry, looked up): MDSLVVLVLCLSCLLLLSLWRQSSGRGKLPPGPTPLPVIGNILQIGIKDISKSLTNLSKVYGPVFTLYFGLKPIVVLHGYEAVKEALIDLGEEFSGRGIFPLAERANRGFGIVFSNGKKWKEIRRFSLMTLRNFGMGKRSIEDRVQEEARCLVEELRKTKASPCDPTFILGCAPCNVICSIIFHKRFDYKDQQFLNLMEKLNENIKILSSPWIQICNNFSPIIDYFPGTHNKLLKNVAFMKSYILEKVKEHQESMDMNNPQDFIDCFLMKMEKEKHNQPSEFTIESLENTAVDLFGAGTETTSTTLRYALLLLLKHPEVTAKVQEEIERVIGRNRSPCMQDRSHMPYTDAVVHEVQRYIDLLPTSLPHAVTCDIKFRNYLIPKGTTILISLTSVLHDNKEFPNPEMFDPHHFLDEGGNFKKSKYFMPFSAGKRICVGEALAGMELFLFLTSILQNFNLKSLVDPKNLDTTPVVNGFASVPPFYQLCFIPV
Sequence of Cytochrome P450 3A4 (Homo sapiens) (P08684 whole entry, looked up): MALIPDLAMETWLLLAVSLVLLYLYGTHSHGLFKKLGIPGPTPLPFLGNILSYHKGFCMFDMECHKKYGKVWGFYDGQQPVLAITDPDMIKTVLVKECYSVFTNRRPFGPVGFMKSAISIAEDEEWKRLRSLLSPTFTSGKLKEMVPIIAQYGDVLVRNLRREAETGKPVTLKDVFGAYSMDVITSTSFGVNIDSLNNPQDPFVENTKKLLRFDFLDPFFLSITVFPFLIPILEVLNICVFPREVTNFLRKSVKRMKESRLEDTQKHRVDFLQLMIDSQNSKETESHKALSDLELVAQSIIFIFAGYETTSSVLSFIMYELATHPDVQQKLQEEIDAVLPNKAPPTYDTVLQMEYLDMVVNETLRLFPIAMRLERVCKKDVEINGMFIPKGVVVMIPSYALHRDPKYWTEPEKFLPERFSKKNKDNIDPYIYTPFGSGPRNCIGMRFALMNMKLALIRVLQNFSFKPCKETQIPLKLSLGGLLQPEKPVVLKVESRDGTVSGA

| Compound | Potency [1] | activity change, negative = inhibition [2] | activity change, negative = inhibition [3] | activity, negative = inhibition [4] | Potency [5] | Potency [6] | Potency [7] | Potency [8] | Potency [9] | Potency [10] | Potency [11] | Potency [12] |
| --- | --- | --- | --- | --- | --- | --- | --- | --- | --- | --- | --- | --- |
| Cc1cc(Cl)ccc1Nc1sc(C(=O)c2cc3cc(Cl)ccc3o2)c(N)c1C#N | > 11.4 µM | -2.93% | 14.9% | -13.7% | > 46 µM | > 9.22 µM | inactive | inactive | 1.26 µM (active) |  |  |  |
| c1cncc(CSc2ncnc3nc[nH]c23)c1 | > 11.4 µM | -2.25% | 19.6% | 8.79% | > 46 µM | > 9.22 µM | inactive | inactive |  |  |  |  |
| C[N+](C)(C)c1ncnc2c1ncn2[C@@H]1C[C@H](O)[C@@H](CO)O1 | > 11.4 µM | 2.41% | 9.78% | 3.06% | > 46 µM | > 9.22 µM | inactive | inactive |  |  |  |  |
| CN(Cc1cc(Br)cc(Br)c1O)Cc1c(O)ccc2ccccc12 | > 11.4 µM | 3.01% | -25.5% | -8.41% | > 46 µM | > 9.22 µM | inactive | inactive |  | inactive | 1.58 µM (active) | 0.501 µM (active) |
| c1cncc(CNCc2cccnc2)c1 | > 11.4 µM | -1.94% | 2.26% | 12.4% | > 46 µM | > 9.22 µM | inactive | inactive |  |  | inactive |  |
| N#Cc1c(NC(=O)CCC(=O)O)ccc2ccccc12 | > 11.4 µM | -3.75% | 18.9% | 4.61% | > 46 µM | > 9.22 µM | inactive | inactive |  |  |  | inactive |
| c1ccc2sc(SCN(C3CCCCC3)C3CCCCC3)nc2c1 | > 11.4 µM | 4.99% | -7.96% | -3.43% | > 46 µM | > 9.22 µM | inactive | inactive |  |  | 1.58 µM (active) |  |
| CC(C)[C@](N)(C(=O)O)c1ccccc1 | > 11.4 µM | -9.87% | 5.98% | 29.8% | > 46 µM | > 9.22 µM | inactive | inactive |  |  | inactive |  |
